# DT40 TDP1 CPT: growth inhibition of DT40 Tdp1-/-;hTDP1 cells with camptothecin (screen for TDP1 inhibitors). chicken DT40 Tdp1-/-;hTDP1 cells + 20 nM CPT, ATP luminescence, 48 h. Potency, µM (titrated, usually from 46.2 µM), for the others: top-dose activity change, negative = growth inhibition, most hits filed as inhibitors. 420,000 compounds, 12% hits. AID 686979; note: potency is the fitted concentration of half-maximal effect; nearly all actives have a fitted effect of over 55% in size
#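 Chicken DT40 Tdp1-/- cells stably complemented with human TDP1 were seeded at 400 cells/well in medium containing 20 nM camptothecin, exposed to pin-transferred compounds, and grown at 37 °C for at least 48 hr. Viability was read as ATP luminescence.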
# HT1080-NT tox: kills 2HG-producing HT-1080-NT fibrosarcoma cells. HT-1080-NT fibrosarcoma viability, CellTiter-Glo ATP luminescence, 48 h. Potency, µM (highest dose often 46.1 µM), inactives show at the top dose activity, negative = less viability, hits mostly cytotoxic. 360,000 compounds, 1.6% hits. AID 686970;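 note: NT is the 2HG producing partner of a matched IDH1 knockdown line; potency is the fitted concentration of half-maximal effect; 0% = DMSO-treated cells and -100% = media-only wells without cells; nearly all actives have a fitted effect of over 55% in size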
#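 Toxicity toward the 2HG-producing NT line was scored as %Activity, normalised to DMSO and no-cell wells, from CellTiter-Glo luminescence after 48 hours' treatment.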
# IL1B secr inh: blocks inflammasome-driven IL-1 beta release; THP-1 LPS/ATP IL-1B secretion, AlphaLISA, 16 h; active compounds read low; activity change, % at 57.5 µM; 360,000 compounds, 4.7% hits; AID 743279; in the data active = activity change below about -50%; inconclusive = mostly about -30% to -49%
#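 Secreted IL-1B measured by AlphaLISA bead assay after 16 h compound exposure of THP-1 cells; compounds (final up to 57.5 uM) added 1 h before LPS (250 ng/mL) and ATP (1.25 mM) stimulation; lower signal means less secretion.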
# DT40 TDP1 no CPT: qHTS for Inhibitors of human tyrosyl-DNA phosphodiesterase 1 (TDP1): qHTS in cells in absence of CPT; DT40 Tdp1-/- hTDP1 cells, no CPT, ATP luminescence, 48 h; Potency, µM (highest dose often 46.2 µM), without a hit: at the top dose activity change, negative = growth inhibition, hits mostly inhibitors; 420,000 compounds, 15% hits; AID 686978, 2013; note: potency is the fitted concentration of half-maximal effect; nearly all actives have a fitted effect of over 55% in size
#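 DT40 Tdp1-/-;hTDP1 cells, no CPT (DMSO vehicle only), 400 cells/well; compounds pin-transferred; ≥48 hr, 37 °C; CellTiter-Glo 30 min RT dark, luminescence read.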
# HT1080 IDH1KD tx: HT-1080 IDH1 knockdown cell toxicity (counter line); HT-1080 IDH1 knockdown viability, ATP luminescence, 48 h; Potency, µM (top dose mostly 46.1 µM), inactives show top-dose activity, negative = toxicity, most hits filed as cytotoxic; 360,000 compounds, 2% hits;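 note: potency is the fitted concentration of half-maximal effect; 0% = DMSO wells and -100% = cell-free medium wells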
#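 Assay cells: HT-1080 with IDH1 knockdown, 750 per well, RPMI/5% FBS. Exposure: 48 h at 37 °C following 2 h pre-incubation. Read: CellTiter-Glo luminescence; fitted concentration-response, curve class assigned.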
# * marks the source's active call; other numbers are inactive results; u = inconclusive; x = not tested or not shown; [ ] = another dose, or the depositor's remark. Most compounds without a hit are left out; they make up all but 19% or so of the library. Unless noted, calls come from the whole dose curve; as a rule, active = well fitted curve in the direction sought with a large enough effect; inconclusive = small, poorly fitted or top-dose-only effect, or another doubt; inactive = no such curve, though single readings can be large; an effect the other way counts as inactive or inconclusive. Unless noted, % is set by controls: 0 for no effect and ±100 for the full control effect.
SMILES,DT40 TDP1 CPT,HT1080-NT tox,IL1B secr inh,DT40 TDP1 no CPT,HT1080 IDH1KD tx
Cc1ccc2nc(-c3cccc(S(=O)(=O)N4CC(C)OC(C)C4)c3)cn2c1 (stereo unspecified),u,-1%,-25,15µM*,-12%
COC(=O)C(NS(=O)(=O)c1cccc(S(=O)(=O)NC(C(=O)OC)c2ccccc2)c1)c1ccccc1 (stereo unspecified),-14%,14%,19,-3%,9%
COc1ccc(-c2csc(N(CCc3ccc(OC)c(OC)c3)C(=O)COc3ccccc3)n2)cc1,u,5%,7,16µM*,12%
Cc1ccc(Cl)cc1N1CCN(C(=O)c2ccc(CS(=O)c3ccccc3)o2)CC1 (stereo unspecified),2.6µM*,x,x,5.2µM*,x
COc1ccc(S(=O)(=O)N2CCC(c3nc4ccccc4[nH]3)CC2)cc1,u,-14%,-16,10µM*,-20%
O=c1c2ccccc2[nH]c2ccc(O)cc12,16%,3%,-71*,-25%,-2%
CCc1ccc(C2Sc3ccccc3NC3=C2C(=O)c2ccccc23)cc1 (stereo unspecified),16µM*,x,x,u,x
Cc1ccc(-c2csc3ncnc(NCCC(=O)O)c23)cc1,23%,0%,78,-9%,-7%
CCSC1=NN2CCS(=O)(=O)N=C2S1,6%,3%,0,1%,8%
O=C(Nc1cccc(-c2cccc(Cl)c2)c1)C1CCN(Cc2nccs2)CC1,9.2µM*,-23%,-26,5.8µM*,u
Cc1ccc(S(=O)(=O)Nc2cc(-c3nn(C)c(=O)c4ccccc34)ccc2N2CCOCC2)cc1,u,u,18,u,10µM*
CCOC(=O)c1cnc(N2CCN(C(=O)OCC)CC2)[nH]c1=O,11%,16%,31,7%,15%
COc1cccc(-c2nnc(-c3ccco3)o2)c1,u,26%,5,29µM*,5%
CCCCNC(=O)/C(=C/c1ccco1)NC(=O)c1ccco1,-8%,7%,13,7%,-1%
CCOc1ccc(NC(=O)COC(=O)Cc2ccc(S(=O)(=O)N3CCOCC3)s2)cc1,10%,0%,32,3%,25%
CCOC(=O)C(NC(=O)NCc1ccccc1)(OCC)C(F)(F)F (stereo unspecified),u,-11%,0,23µM*,0%
Cc1ccc(Nc2c(-c3ccco3)nc3nc(C)cc(C)n23)cc1,u,-10%,5,u,-16%
CC(=O)N1CCC(C(=O)N2c3ccccc3N=C(c3ccc(C(F)(F)F)cc3)C2C(=O)NC(C)(C)C)CC1 (stereo unspecified),u,0%,38,u,-7%
CCCCCCN=C(C)c1ccccc1O,18%,13%,14,-4%,19%
CCc1cccc(C)c1NC(=O)CN1CCCN(Cc2ccc(C)cc2)S1(=O)=O,16µM*,x,x,10µM*,x
COc1ccc(-n2ncc(C(=O)N3CCN(c4ncccn4)CC3)c2C2CCN(C(=O)OC(C)(C)C)CC2)cc1,-15%,x,x,-13%,x
C=CCOc1c(CCC)cc(CCC)cc1C(N)=O,-26%,-25%,-3,-9%,-23%
CC(O)(c1cccc(F)c1)c1nc(-c2cnc3ccccc3c2)cs1 (stereo unspecified),15µM*,15µM*,57,13µM*,u
Brc1ccc(-c2ccc(/C=N/Nc3nncc(-c4ccccc4)n3)o2)cc1,u,4%,-3,18µM*,14%
O=C(Nc1ccccc1)c1cccc(=O)o1,23%,17%,-8,-19%,12%
SMILES,DT40 TDP1 CPT,HT1080-NT tox,IL1B secr inh,DT40 TDP1 no CPT,HT1080 IDH1KD tx
CN(C1=C(NC(=O)c2ccc(Cl)cc2)C(=O)c2ccccc2C1=O)c1ccccc1,5.8µM*,-21%,-74*,10µM*,-29%
CC(O)c1nc2ccccc2n1Cc1ccccc1 (stereo unspecified),-18%,-1%,11,4%,-1%
Cc1cccc(NC(=O)CSc2nc3[nH]c(=O)cc(O)c3s2)c1,-2%,-11%,0,0%,-8%
Cc1nn(C)cc1C(C(=O)NC1CCCCC1)N(Cc1ccccc1Cl)C(=O)c1cnccn1 (stereo unspecified),0%,1%,4,4%,-4%
Cc1nn(C)c2c1c(C(F)(F)F)cc(=O)n2C(C)C(=O)NCCC(C)C (stereo unspecified),16µM*,x,x,u,x
Cc1cccc(NS(=O)(=O)c2ccc(C)c(C(=O)NCC(c3cccs3)N(C)C)c2)c1 (stereo unspecified),18µM*,-3%,-8,u,-12%
O=C(NNC(=O)c1ccccc1F)c1cccc(S(=O)(=O)N2CCc3ccccc32)c1,18µM*,-9%,39,10µM*,0%
OC(CN1CCCCC1)c1ccccc1 (stereo unspecified),0%,x,x,3%,x
COc1ccc(-c2noc(-c3ccc4c(c3)OCO4)n2)cc1,-10%,29%,2,-11%,21%
CC(C)C[C@H](NC(=O)c1nc[nH]c1C(=O)N[C@@H](CCCCNC(=O)OC(C)(C)C)C(=O)OC(C)(C)C)C(=O)OC(C)(C)C,21µM*,u,-24,21µM*,u
Cc1cccc(NC2=C(NC(=O)c3ccccc3)C(=O)c3ccccc3C2=O)c1,10µM*,u,-74*,12µM*,u
COC(=O)c1ccc(-c2ccc(/C=N/N3C(=O)C4C5C=CC(CC5)C4C3=O)o2)cc1 (stereo unspecified),0%,21%,2,-28%,20%
Cc1cccc(C)c1NC(=O)C(c1ccccc1)N(C)CCc1ccccc1 (stereo unspecified),u,u,18,18µM*,u
Cc1cc(C)cc(SCc2noc(C(=O)NCC3CC3)c2C(=O)NCC2CC2)c1,u,7%,u,u,-8%
Cc1ccc(C(C(=O)NCc2ccco2)N(C(=O)CNC(=O)c2cccs2)c2c(C)cccc2C)cc1 (stereo unspecified),u,12%,-22,u,12%
O=C(Nc1nnc(-c2ccc(F)cc2)o1)c1cccc([N+](=O)[O-])c1,3.7µM*,-25%,95,3.3µM*,u
